A selection: hits, their analogues and other compounds. The true share with any hit is near 4%.
Caspase-7 inhib – qHTS Assay for Allosteric/Competitive Inhibitors of Caspase-7; AID 889, 2007; Potency, µM (series often up to 57.5 µM), for inactives: top-dose activity change, negative = inhibition, actives largely listed as inhibitors; P55210; recombinant caspase-7, Ac-DEVD-AFC fluorescence rate; 0.02% of 75,000 active; active = well fitted inhibition curve with a large enough effect in the main read-out, with a control signal flat, not every such curve was filed as active; inconclusive = small, poorly fitted or top-dose-only effect, or a change in a side signal; note: % of control where 0% means no effect
PK Bst – Pyruvate Kinase; purified pyruvate kinase, luminescence ATP production; ribose 5-phosphate activator present at AC10; Potency, µM; 1.2% of 51,000 active; AID 361, 2006; in the data active = potency below about 11 µM; inconclusive = mostly about 12 µM to 25 µM;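 the screen sought inhibitors and activators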;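 note: scaled between full activation by ribose 5 phosphate and full inhibition by luteolin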
HEK293 cAMP cs – qHTS Assay for Agonists of the Thyroid Stimulating Hormone Receptor: Activators of Intracellular cAMP Concentrations in Parental HEK 293. Potency, µM (series often up to 57.1 µM), inactives show at the top dose activation, hits mostly activators. 2.5% of 73,000 active. parental HEK293 CNG cAMP sensor, membrane potential fluorescence. AID 938, 2007; note: % of control where 0% means no effect; nearly all actives have a fitted effect of over 55% in size
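Counterscreen for endogenous-receptor signalling: CNG-channel HEK 293 cells report cAMP rise by membrane depolarization. After 60 min dye equilibration with 100 uM RO 20-1724, compounds incubated 30 min before bottom-read fluorescence at 590 nm.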
GBA mod – Glucocerebrosidase; Potency, µM; 1.1% of 48,000 active; purified enzyme, resorufin glucoside fluorescence (screen aimed at inhibitors), 20 min; Lysosomal acid glucosylceramidase (Homo sapiens), P04062; in the data active = potency below about 15 µM; inconclusive = mostly about 16 µM to 33 µM;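 note: the screen sought inhibitors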
Target sequence (P04062 whole entry, looked up): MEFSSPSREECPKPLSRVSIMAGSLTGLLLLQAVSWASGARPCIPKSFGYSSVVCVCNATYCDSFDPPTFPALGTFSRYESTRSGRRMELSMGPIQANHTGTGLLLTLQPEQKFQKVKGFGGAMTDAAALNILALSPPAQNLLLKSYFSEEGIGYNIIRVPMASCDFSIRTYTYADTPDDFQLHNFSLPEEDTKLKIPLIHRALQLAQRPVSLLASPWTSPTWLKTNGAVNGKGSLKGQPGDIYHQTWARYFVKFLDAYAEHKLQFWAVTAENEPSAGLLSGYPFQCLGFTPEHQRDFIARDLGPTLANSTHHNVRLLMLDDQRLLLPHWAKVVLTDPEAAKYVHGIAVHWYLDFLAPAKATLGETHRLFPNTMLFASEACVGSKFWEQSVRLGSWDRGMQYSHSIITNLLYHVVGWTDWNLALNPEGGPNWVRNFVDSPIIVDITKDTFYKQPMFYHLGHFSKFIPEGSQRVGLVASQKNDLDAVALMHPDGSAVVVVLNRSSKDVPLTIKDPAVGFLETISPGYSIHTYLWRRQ
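Wild-type enzyme at 0.2 nM final in 50mM citric acid/KH2PO4, 10mM sodium taurocholate, 0.01% tween-20, pH 5.9, with resorufin beta-D-glucopyranoside at 30 uM final. Compounds titrated, 20 min at RT, red fluorescence read; AC50 from titration.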
Casp1 inh – qHTS Assay for Allosteric/Competitive Inhibitors of Caspase-1; Potency, µM (highest dose often 57.5 µM), for inactives: at the highest dose activity change, negative = inhibition, hits mostly inhibitors; AID 900, 2007; Caspase-1 enzyme, Ac-WEHD-AFC fluorogenic rate; 0.03% of 75,000 active; P29466;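 note: plate controls were vehicle for no effect and no substrate for full effect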
TSHR ag – qHTS Assay for Agonists of the Thyroid Stimulating Hormone Receptor; HEK293-CNG-TSHR cells (CNG channel as cAMP sensor), membrane potential dye, cAMP; Thyrotropin receptor (Homo sapiens), P16473; Potency, µM (series often up to 57.1 µM), without a hit: top-dose activation, most hits filed as activators; 0.48% of 73,000 active; active = well fitted activation curve with a large enough effect in the main read-out, with a control signal flat, not every such curve was filed as active; inconclusive = small, poorly fitted or top-dose-only effect, or a change in a side signal; inactive = no such curve, though single readings can be large or run the other way; % of control where 0% means no effect;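 note: the control signal comes from parental cells without the receptor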
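HEK 293 cells stably expressing TSHR and a cAMP-gated CNG channel; parental CNG-only cells as counterscreen. Cells preloaded 60 min with membrane potential dye plus 100 uM RO 20-1724, then compound 30 min; fluorescence read at 590 nm.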
* = called active by the depositor; i = inactive; ? = inconclusive; nt = no result shown; [ ] = dose if it differs, or a comment. Unless noted, calls come from the whole dose curve; as a rule, active = well fitted curve in the direction sought with a large enough effect; inconclusive = small, poorly fitted or top-dose-only effect, or another doubt; inactive = no such curve, though single readings can be large; an effect the other way counts as inactive or inconclusive. Potency is the fitted concentration of half-maximal effect.

SMILES	Caspase-7 inhib	PK Bst	HEK293 cAMP cs	GBA mod	Casp1 inh	TSHR ag
NC1=NC2(CCN(Cc3ccccc3)CC2)n2c(nc3ccccc32)N1	0%	6.9*	4%	3.7*	-1%	6%
C[C@@H](C(=O)NCc1ccccc1)[C@@H]1C[C@@]1(C)[C@@H](NC(=O)OCc1ccccc1)c1ccccc1	-2%	nt	12%	nt	-1%	6%
COc1ccccc1NC(=O)c1ccccc1-c1nc(-c2ccccc2OC)no1	-2%	nt	25µM*	>77	-1%	?
Cc1ccc(CCNC(=O)c2coc3nc4ccccc4nc23)cc1	-15%	>57	20µM*	?	?	?
O=C(CSc1nc2ccccc2c(=O)n1Cc1ccco1)c1ccccc1	-3%	>57	?	>77	1%	?
COc1ccc(-c2csc(NCc3ccco3)n2)cc1	-2%	4.6*	-5%	>77	-4%	-15%
O=S(=O)(c1ccc(Oc2ccc(Br)cc2F)nc1)N1CCCCC1	0%	>57	25µM*	nt	-2%	?
O=c1oc2ccccc2c(O)c1/C=N/c1nc(-c2ccc(O)c(O)c2)cs1	-2%[11.5 µM]	nt	4%[11.4 µM]	nt	2%[11.5 µM]	6%[11.4 µM]
COC(=O)C1=C(C)N(Cc2ccccc2)[C@]23O[C@](C(=O)OC)(C(=O)N2C1c1ccccc1)C1CCOC(=O)C13 (stereo partly specified)	-2%[11.5 µM]	nt	1%[11.4 µM]	nt	1%[11.5 µM]	-1%[11.4 µM]
CC(=O)C1=C(C)NC(SCC(=O)c2ccccc2)=C(C#N)C1c1ccco1 (stereo unspecified)	?	nt	-3%	nt	nt	8%
Oc1ccc2cccnc2c1	?	>57	-4%	>77	nt	2%
COc1ccccc1C(=O)Nc1c2c(nn1-c1cccc(C)c1C)CS(=O)(=O)C2	1%	>57	5µM*	>77	-2%	?
COc1cccc(-c2nc3ccc(O)cc3c(=O)o2)c1	1%	11*	0%	13*	-2%	-2%
Cn1c(=O)n2n(c1=O)[C@H]1[C@H](O)[C@H]3O[C@@H]3/C(=N/OC[C@@H](O)COCc3ccco3)[C@@H]1CC2	0%[11.5 µM]	nt	?	nt	-2%[11.5 µM]	?
COc1cc(-c2nnc(SCc3c(F)cccc3Cl)o2)cc(OC)c1OC	-5%	nt	32µM*	nt	-3%	?
CCc1ccc(-c2nnn(CCC(=O)OC)n2)cc1	1%	nt	7.9µM*	>77	-1%	?
COc1ccccc1C(CCN(Cc1cccs1)C(C)=O)c1ccco1 (stereo unspecified)	-7%	>57	16µM*	>77	-5%	?
Cc1cccc(C(=O)O)c1C[C@H]1NCC[C@H]2c3ccccc3N[C@@H]12	-10%[11.5 µM]	nt	0%[11.4 µM]	nt	-4%[11.5 µM]	-5%[11.4 µM]
CN(C)c1ncc2nc(-c3cn(C)c4ccccc34)c(=O)n(C[C@H]3CCCO3)c2n1	?	nt	-14%	nt	?	8%
CCOC(=O)COc1cc2c(C(=O)OCC)c(C)oc2cc1Br	-2%	nt	?	nt	0%	?
CC1CCc2nc(NC(=O)c3ccco3)sc2C1 (stereo unspecified)	0%	1.2*	-1%	>77	2%	-3%
CCN(CCCNC(=O)C1CCC(=O)N1C1CCCC1)c1cccc(C)c1 (stereo unspecified)	0%	>57	10%	>77	1%	2%
O=C(NC1CCCCC1)C(c1ccncc1)N(C(=O)Cn1nnc(-c2cccs2)n1)C1CCCC1 (stereo unspecified)	1%	>57	?	nt	-2%	?
COC(=O)COc1cccc(-n2cnnn2)c1	-1%	>57	4%	>77	1%	-7%
c1ccc(Nc2ncnc3c2oc2ccccc23)cc1	1%	5.4*	?	>77	-3%	?
SMILES	Caspase-7 inhib	PK Bst	HEK293 cAMP cs	GBA mod	Casp1 inh	TSHR ag
Cc1ccc(-c2nnc(SCC(=O)N3CC(C)CC(C)C3)o2)cc1C (stereo unspecified)	-4%	nt	16µM*	nt	-4%	?
O=C(Nc1ccc2c(c1)nc1n2CCOC1)c1ccco1	-2%	?	-1%	?	0%	-19%
CCOC(=O)N1CCc2c(sc3c2C(=O)NC(c2ccccc2)N3)C1 (stereo unspecified)	-12%	i	?	4*	-15%	?
NCC1OC(OC2C(N)CC(N)[C@@H](O)[C@@H]2OC2O[C@H](CO)[C@@H](O[C@@H]3OC(CN)C(O)C(O)C3N)C2O)C(N)C(O)C1O (stereo partly specified)	2%	nt	nt	nt	0%	nt
O=C(O)/C(Cc1ccc([N+](=O)[O-])cc1)=N/O	0%[11.5 µM]	nt	10%[11.4 µM]	nt	-3%[11.5 µM]	-1%[11.4 µM]
CCC(C)(C(=O)NC1CCCC1)N(Cc1ccco1)C(=O)c1ccc2c(c1)OCO2 (stereo unspecified)	1%	>57	2.5µM*	>77	-2%	?
C[C@@H]1C[C@@H]2[C@H]3CCC4=CC(=O)C=C[C@]4(C)[C@]3(Cl)[C@@H](O)C[C@@]2(C)[C@@]1(O)C(=O)CO	1%	nt	10%	nt	-1%	7%
CCn1c(SCC#N)nc2c(c1=O)C1(CCCC1)Cc1ccccc1-2	0%	>57	25µM*	>77	-2%	?
Nc1ccc(CCNc2ncnc3c2ncn3[C@@H]2O[C@@H](CO)[C@H](O)[C@@H]2O)cc1	1%	nt	?	nt	4%	?
Oc1ccc(Cl)cc1C=Nc1cnc2ccccc2c1	-2%[11.5 µM]	nt	-2%[11.4 µM]	nt	-11%[11.5 µM]	-2%[11.4 µM]
COc1ccc(CNc2ncncc2-c2ccccc2Cl)c(OC)c1	-7%	nt	32µM*	nt	-2%	?
Cc1ccc(C)c(CSc2nnc(-c3cccnc3)n2N)c1	-3%	>57	0%	4.2*	-1%	24%
COc1ccccc1-c1nnc2sc(-c3cc4ccccc4o3)nn12	-1%	nt	25µM*	>77	0%	?
CCN1CCCC1Cn1c(-c2ccccc2)nc2c(NC3CCCCC3)nc(C)nc21 (stereo unspecified)	-1%	nt	20µM*	nt	1%	?
Cc1cc(-n2c(C)cc(C(=O)CSc3nnnn3-c3ccccc3)c2C)no1	-3%	>57	24%	>77	-5%	20µM*
COCCn1c(=O)c(-c2cccs2)nc2cnc(Oc3ccc(OC)cc3)nc21	?	nt	10%	nt	nt	4%
CC(C)(C)n1ncc2c(=O)n(CC(=O)c3ccccc3)cnc21	-2%	>57	9%	>77	-1%	7%
COc1ccc(CC(=O)Nc2c3c(nn2-c2cccc(C)c2C)CS(=O)(=O)C3)cc1	-1%	>57	11%	>77	-10%	4%
CC(=O)Nc1ccc2c(c1)C(=Nc1ccc(C(=O)O)cc1)c1ccccc1-2	-2%[11.5 µM]	nt	-6%[11.4 µM]	nt	3%[11.5 µM]	-1%[11.4 µM]
Cc1ccccc1Cc1c(C)nc2nc(SCC(=O)NCc3ccco3)nn2c1C	-3%	>57	27%	>77	0%	17%[11.4 µM]
COc1ccc(C(C)C(=O)c2ccc(O)cc2O)cc1 (stereo unspecified)	0%	nt	nt	nt	-2%	nt
CCCC(=O)N1CCc2cc(-c3nc(N)sc3C)ccc21	-1%	nt	1%	?	0%	-60%
CN1CCN(c2ccc(Cl)cc2NS(=O)(=O)c2ccccc2Cl)CC1	5%	>57	17%	13*	2%	8%
[N-]=[N+]=Nc1ccc(C(=O)CSC[C@@H](NC(=O)CC[C@@H](N)C(=O)O)C(=O)NCC(=O)O)cc1	1%	nt	19%	nt	2%	-13%
